Shown are actives, neighbours in structure and some others; about 1% of the full set was active somewhere.
TNFa cytotox – toxic to HUVEC cells under TNF alpha stimulation; cell count reduction, % at 2 µM; HUVEC TNFalpha-stimulated, Hoechst cell count, imaging; 93,000 compounds, 0.17% hits; AID 848;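 active = cell count reduction exceeding the screen mean by over 5 SD, scaled to untreated wells per plate, cut at about 78% in these data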;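 note: cells counted after 24 h of TNF alpha exposure following the 1 h pretreatment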
VCAM1 TNFa inh – reduces TNF alpha induced VCAM1 expression in HUVEC; HUVEC TNFa-induced VCAM-1 immunofluorescence, high-content imaging; 95,000 compounds, 0.48% hits; inhibition, % at 2 µM;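 active = inhibition above the batch mean plus 3 SD, with images confirmed as a hit by eye, cut at about 37% in these data; inconclusive = inhibition above that limit but hit not confirmed in images; inactive = inhibition not above that limit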;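 note: 0% = TNF-stimulated DMSO wells and 100% = unstimulated control wells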
F-actin modifier – alters cytoskeleton assembly in HUVEC cells. HUVEC TNFa F-actin phalloidin imaging, high content. 91,000 compounds, 0.18% hits. inhibition, % at 2 µM;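 active = inhibition above the batch mean plus 3 SD and confirmed as a hit by visual image inspection, cut at about 30% in these data, passing the limit was not always enough; inconclusive = above the inhibition threshold but rejected on visual inspection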
E-sel TNF inh – TNF alpha driven E-selectin expression inhibition | HUVEC TNFa-induced E-selectin immunofluorescence, high content | 120,000 compounds, 0.71% hits | inhibition, % at 2 µM;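 active = inhibition above the batch mean plus 3 SD, and confirmed as a hit on visual image review, cut at about 43% in these data; inconclusive = passes the inhibition cutoff but fails visual image review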;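 note: 0% = TNF-stimulated DMSO wells and 100% = unstimulated control wells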
* marks the source's active call; other numbers are inactive results; ? = inconclusive; · = no result shown.

SMILES | TNFa cytotox | VCAM1 TNFa inh | F-actin modifier | E-sel TNF inh
CCOC1=NC(C(=O)O)c2ccccc2/C(=C(/C)Cl)N1 (stereo unspecified) | 54 | 92* | -12 | ·
Cc1ccc(SCCC(=O)Nc2ccccc2C(=O)NC(C)C)cc1 | · | · | · | 67*
CC1=NNC(=O)/C1=C\c1cn(-c2ccccc2)nc1-c1ccc(Cl)cc1 | 84* | 99* | 16 | 17
Cc1ccc(CS(=O)(=O)Cc2ccc(C(=O)NCc3ccco3)o2)cc1 | -41 | -7 | 5 | 8
O=C(NC(=S)Nc1ccccc1O)c1ccc(-c2ccc(Cl)cc2)o1 | -40 | 17 | -3 | -33
COc1cc(NC(=O)C(C)C)ccc1NC(=O)c1ccco1 | -17 | 14 | -18 | ·
Cc1cc(-c2c(C)[nH]n(-c3ccccc3)c2=O)n(-c2ccccc2)n1 | 25 | 19 | 14 | 100*
CO/N=C/C(=N\Nc1ccc(OC)cc1)C(=O)c1ccc(F)cc1 | · | · | · | -11
COc1ccc(N2C(=O)CCC2(C#N)c2ccc(Br)cc2)cc1 (stereo unspecified) | -9 | 9 | -12 | 100*
c1ccc(-n2c(-c3ccncc3)nnc2N2CCOCC2)cc1 | -30 | 2 | 6 | 60*
Cc1ccc(S(=O)(=O)N2CCN(C(=O)N(C)C)CC2)cc1 | · | · | · | 12
N#C/C(=C/c1cn(CC(=O)O)c2ccccc12)C(=O)NCc1ccccc1 | · | · | · | -7
Cc1cc(N2CCC(C)CC2)nc(-n2nc(C)cc2C)n1 | 27 | -4 | 40* | 1
Cc1ccc(S(=O)(=O)NNC(=O)c2sccc2-n2cccc2)cc1 | -6 | 9 | -19 | 62*
O=C(CCn1c(=O)oc2ccccc21)N1CCN(c2ccccc2F)CC1 | 80* | 41 | 0 | ·
CCN(CC)C(=O)CSc1nc(OC)cc(=O)[nH]1 | · | · | · | 6
Cc1c(NC(=O)CN2CC(C)OC(C)C2)c(=O)n(-c2ccccc2)n1C (stereo unspecified) | 2 | 16 | 9 | 66*
Cc1cc(C)nc(/N=C2\NC(=O)CC(C(=O)O)N2c2ccc(C)c(C)c2)n1 (stereo unspecified) | · | · | · | 1
CCOC(=O)N1CCC(N(CCOC)C(=O)Nc2ccc(Cl)cc2)CC1 | · | · | · | 80*
CC(=O)Nc1ccc(OS(=O)(=O)c2ccc(C(C)(C)C)cc2)cc1 | · | · | · | -4
NC(=S)N/N=C/c1ccc(-c2ccc(Cl)c(Cl)c2)o1 | 8 | 68* | -5 | -1
COc1ccc(OC)c(N(CC(N)=O)S(=O)(=O)c2ccc(OC)c(OC)c2)c1 | -19 | 0 | -6 | -17
Cc1ccc(C)c(N(CC(=O)NC2CCCC2)C(=O)c2cc3cc4cc(C)ccc4nc3s2)c1 | 84* | 48 | 1 | ·
CCOC(=O)Cc1csc(NC(=S)NC(=O)c2ccc(C)cc2)n1 | · | · | · | 12
CN(C)S(=O)(=O)c1ccc(NS(=O)(=O)/C=C/c2ccccc2)cc1 | -46 | 14 | -2 | 99*
SMILES | TNFa cytotox | VCAM1 TNFa inh | F-actin modifier | E-sel TNF inh
COC(=O)c1c(O)cc(C(C)(C)C)n(-c2ccc(F)cc2)c1=O | · | · | · | 3
Cc1ccc(C2(O)CN(c3ccccc3C)C3=[N+]2CCS3)cc1 (stereo unspecified) | · | · | · | 64*
Cc1cc2ccccc2c(=O)n1CC(=O)N1CCN(c2cccc(Cl)c2)CC1 | · | · | · | -6
COc1cccc(NC(=O)CSC2=C(C#N)C(c3ccco3)C3=C(CCCC3=O)N2)c1 (stereo unspecified) | 36 | -5 | -7 | ·
CCOC(=O)c1c(NC(=O)CSc2nnc(C)c(=O)[nH]2)sc(C)c1C | · | · | · | 65*
COc1ccc(C(C)(C)C)cc1S(=O)(=O)N1CCN(C)CC1 | -22 | 93* | 21 | 11
Cc1nc(C)c(CCNC(=O)c2ccccc2Br)s1 | · | · | · | -3
C=CCc1cccc(C2Nc3ccccc3C(=O)N2O)c1O (stereo unspecified) | -20 | -1 | -28 | 62*
Cc1cc(/C=C(\C#N)C(=O)NCCc2c[nH]c3ccccc23)c(C)n1C | · | · | · | 13
CCOC(=O)N1CCC(N(CCCOC)C(=O)Nc2ccc(CC)cc2)CC1 | 12 | -26 | -7 | 15
COc1ccc(N2C(=O)C(CC(=O)Nc3ccc(F)cc3)N(CCc3ccc(OC)c(OC)c3)C2=O)cc1 (stereo unspecified) | · | · | · | -12
O=C(NCCc1csc(-c2ccc(C(F)(F)F)cc2)n1)c1cccs1 | 32 | 1 | -12 | 14
C=CCN(CC=C)C(=O)Nc1cc(Cl)ccc1OC | 8 | 0 | -7 | 53*
CCCCOC(=O)C1[C@H]2C(=O)N(CCc3ccccc3)C[C@]23C=C[C@H]1O3 (stereo partly specified) | -12 | 18 | -10 | ·
O=C(/C(=C/c1ccc(Cl)cc1)c1nc2ccccc2[nH]1)c1cccs1 | -6 | 52* | 12 | -14
CCCCN(CCCC)C(=O)c1ccccc1NC(=O)CN1C(=O)c2ccccc2C1=O | -13 | 20 | · | 20
Cc1cc(C(N)=O)c2cc(Br)ccc2n1 | -6 | -17 | -3 | 8
Cc1c(C(=O)N2CCN(c3ccccc3F)CC2)sc2ncn(CC(=O)N3CCOCC3)c(=O)c12 | -10 | 8 | 88* | 58
O=C(c1cccc(F)c1)N1CCN(c2cc(N3CCCCC3)c(F)cc2[N+](=O)[O-])CC1 | 15 | -5 | 16 | 51*
O=C(Cc1ccccc1)c1nnc(-c2ccccc2)o1 | · | · | · | -7
N#CC1=C2SCC(O)(c3ccccc3)N2C(=O)CC1c1cccs1 (stereo unspecified) | 17 | 17 | 35* | ·
C/C(Cl)=C\Cn1c(NCCCn2ccnc2)nc2c1c(=O)n(C)c(=O)n2C | 89* | 88* | -35 | ·
COC(=O)CCC(=O)Nc1nc(-c2ccccc2)cs1 | -7 | -2 | -10 | 62*
CCN(CC)CCn1c(=S)[nH]c2cc(C(=O)N3CC=C(c4ccccc4)CC3)ccc2c1=O | · | · | · | -1
O=C1c2cccc(OCC(=O)N3CCCc4ccccc43)c2CCN1Cc1ccccc1 | · | · | · | 56
SMILES | TNFa cytotox | VCAM1 TNFa inh | F-actin modifier | E-sel TNF inh
O=C(NNC(=O)c1ccc([N+](=O)[O-])o1)c1ccccc1 | -26 | 12 | 13 | -22
Cc1ccc2[nH]c3c(c2c1)CCCC3=O | 14 | 11 | -24 | -7
O=C(Nc1ccc(Oc2ccccc2)cc1)C1CCCN(c2ncccn2)C1 (stereo unspecified) | -5 | 1 | 71* | -23
COc1ccc(S(=O)(=O)Cc2ccc(C(=O)NC3CCCC3)o2)cc1 | -12 | 4 | -1 | ·
COC(=O)C1=C(C)N(c2cccc(C)c2)C(=O)/C1=C\c1cccs1 | -14 | 8 | 7 | -52
CC(C)(C)NC(NC(=O)Cc1ccccc1)C(Cl)(Cl)Cl (stereo unspecified) | -40 | -9 | -8 | -8
O=C(NC1CCCCC1)C(c1ccc(O)c(O)c1)N(C(=O)Cn1nnc2ccccc21)c1cccc(O)c1 (stereo unspecified) | · | · | · | 15
Cc1cc(NC(=O)CSc2nc(-c3cccs3)cc(C(F)(F)F)n2)no1 | 21 | 53* | -10 | -13
CCOc1ccccc1C(=O)NCCC(=O)O | · | · | 100* | -19
CC1=CC(C)(C)N(S(=O)(=O)c2ccc(C)cc2)c2cc(C)ccc21 | 58 | 38* | 4 | 16
CCCCNC(=O)N(c1c(N)n(Cc2ccccc2)c(=O)[nH]c1=O)C1CCCC1 | · | · | · | -11
COc1ccc(Cl)c(NC(=O)Nc2c(C)n(-c3ccccc3)c(=O)n2C)c1 | 9 | 94* | -5 | -32
O=C(O)C1CC=CCC1C(=O)N1CCc2ccccc21 (stereo unspecified) | 5 | 16 | -17 | -15
COC(=O)c1c(NC(=O)c2ccc(S(=O)(=O)N3CCOCC3)cc2)sc2c1CCN(C)C2 | 7 | 54* | -20 | 17
Cc1cccc(OCC(=O)Nc2cc(C)ccc2O)c1 | -4 | 58* | -9 | -16

From PubChem BioAssay
